Reference: PubChem BioAssay
The source made the active and inactive calls.

What was measured:
[1] = small molecules captured by biotinylated probe aFSTL3 – biochemical, small-molecule microarray, fluorescence 635/667, stem cell growth factor project, primary screen (AID 1064); conditions: higher = more signal;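 also: measures binding of the biotinylated anti-FSTL3 antibody to printed compounds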
[2] = binders from COS7 lysate, DM2A8 probe, primary screen, torsin A project, cell lysate, small-molecule microarray, fluorescence 635/667 (AID 1065); conditions: higher = more signal, COS7 lysate expressing mutant human TOR1A
[3] = small molecules captured by biotinylated probe aFGF2 – biochemical, small-molecule microarray, fluorescence 635/667, stem cell growth factor project, primary screen (AID 1067); conditions: higher = more signal;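 also: measures binding of biotinylated aFGF2 protein to printed compounds on slides; z-score merges feature fluorescence and signal-to-noise across triplicate slides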
[4] = small molecules captured by biotinylated probe aFGF10 – biochemical, small-molecule microarray, fluorescence 635/667, stem cell growth factor project, primary screen (AID 1071); conditions: higher = more signal;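 also: score merges 667 nm spot intensity and signal to noise from triplicate slides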
[5] = target: Neurogenic locus notch homolog protein 2 (Homo sapiens) (UniProt Q04721); experiment: small molecules binding Notch2 protein – biochemical, small-molecule microarray, 635 nm fluorescence, stem cell growth factors, primary screen (AID 1073); conditions: higher = more signal
Sequence of Neurogenic locus notch homolog protein 2 (Homo sapiens) (Q04721 whole entry, looked up, canonical isoform): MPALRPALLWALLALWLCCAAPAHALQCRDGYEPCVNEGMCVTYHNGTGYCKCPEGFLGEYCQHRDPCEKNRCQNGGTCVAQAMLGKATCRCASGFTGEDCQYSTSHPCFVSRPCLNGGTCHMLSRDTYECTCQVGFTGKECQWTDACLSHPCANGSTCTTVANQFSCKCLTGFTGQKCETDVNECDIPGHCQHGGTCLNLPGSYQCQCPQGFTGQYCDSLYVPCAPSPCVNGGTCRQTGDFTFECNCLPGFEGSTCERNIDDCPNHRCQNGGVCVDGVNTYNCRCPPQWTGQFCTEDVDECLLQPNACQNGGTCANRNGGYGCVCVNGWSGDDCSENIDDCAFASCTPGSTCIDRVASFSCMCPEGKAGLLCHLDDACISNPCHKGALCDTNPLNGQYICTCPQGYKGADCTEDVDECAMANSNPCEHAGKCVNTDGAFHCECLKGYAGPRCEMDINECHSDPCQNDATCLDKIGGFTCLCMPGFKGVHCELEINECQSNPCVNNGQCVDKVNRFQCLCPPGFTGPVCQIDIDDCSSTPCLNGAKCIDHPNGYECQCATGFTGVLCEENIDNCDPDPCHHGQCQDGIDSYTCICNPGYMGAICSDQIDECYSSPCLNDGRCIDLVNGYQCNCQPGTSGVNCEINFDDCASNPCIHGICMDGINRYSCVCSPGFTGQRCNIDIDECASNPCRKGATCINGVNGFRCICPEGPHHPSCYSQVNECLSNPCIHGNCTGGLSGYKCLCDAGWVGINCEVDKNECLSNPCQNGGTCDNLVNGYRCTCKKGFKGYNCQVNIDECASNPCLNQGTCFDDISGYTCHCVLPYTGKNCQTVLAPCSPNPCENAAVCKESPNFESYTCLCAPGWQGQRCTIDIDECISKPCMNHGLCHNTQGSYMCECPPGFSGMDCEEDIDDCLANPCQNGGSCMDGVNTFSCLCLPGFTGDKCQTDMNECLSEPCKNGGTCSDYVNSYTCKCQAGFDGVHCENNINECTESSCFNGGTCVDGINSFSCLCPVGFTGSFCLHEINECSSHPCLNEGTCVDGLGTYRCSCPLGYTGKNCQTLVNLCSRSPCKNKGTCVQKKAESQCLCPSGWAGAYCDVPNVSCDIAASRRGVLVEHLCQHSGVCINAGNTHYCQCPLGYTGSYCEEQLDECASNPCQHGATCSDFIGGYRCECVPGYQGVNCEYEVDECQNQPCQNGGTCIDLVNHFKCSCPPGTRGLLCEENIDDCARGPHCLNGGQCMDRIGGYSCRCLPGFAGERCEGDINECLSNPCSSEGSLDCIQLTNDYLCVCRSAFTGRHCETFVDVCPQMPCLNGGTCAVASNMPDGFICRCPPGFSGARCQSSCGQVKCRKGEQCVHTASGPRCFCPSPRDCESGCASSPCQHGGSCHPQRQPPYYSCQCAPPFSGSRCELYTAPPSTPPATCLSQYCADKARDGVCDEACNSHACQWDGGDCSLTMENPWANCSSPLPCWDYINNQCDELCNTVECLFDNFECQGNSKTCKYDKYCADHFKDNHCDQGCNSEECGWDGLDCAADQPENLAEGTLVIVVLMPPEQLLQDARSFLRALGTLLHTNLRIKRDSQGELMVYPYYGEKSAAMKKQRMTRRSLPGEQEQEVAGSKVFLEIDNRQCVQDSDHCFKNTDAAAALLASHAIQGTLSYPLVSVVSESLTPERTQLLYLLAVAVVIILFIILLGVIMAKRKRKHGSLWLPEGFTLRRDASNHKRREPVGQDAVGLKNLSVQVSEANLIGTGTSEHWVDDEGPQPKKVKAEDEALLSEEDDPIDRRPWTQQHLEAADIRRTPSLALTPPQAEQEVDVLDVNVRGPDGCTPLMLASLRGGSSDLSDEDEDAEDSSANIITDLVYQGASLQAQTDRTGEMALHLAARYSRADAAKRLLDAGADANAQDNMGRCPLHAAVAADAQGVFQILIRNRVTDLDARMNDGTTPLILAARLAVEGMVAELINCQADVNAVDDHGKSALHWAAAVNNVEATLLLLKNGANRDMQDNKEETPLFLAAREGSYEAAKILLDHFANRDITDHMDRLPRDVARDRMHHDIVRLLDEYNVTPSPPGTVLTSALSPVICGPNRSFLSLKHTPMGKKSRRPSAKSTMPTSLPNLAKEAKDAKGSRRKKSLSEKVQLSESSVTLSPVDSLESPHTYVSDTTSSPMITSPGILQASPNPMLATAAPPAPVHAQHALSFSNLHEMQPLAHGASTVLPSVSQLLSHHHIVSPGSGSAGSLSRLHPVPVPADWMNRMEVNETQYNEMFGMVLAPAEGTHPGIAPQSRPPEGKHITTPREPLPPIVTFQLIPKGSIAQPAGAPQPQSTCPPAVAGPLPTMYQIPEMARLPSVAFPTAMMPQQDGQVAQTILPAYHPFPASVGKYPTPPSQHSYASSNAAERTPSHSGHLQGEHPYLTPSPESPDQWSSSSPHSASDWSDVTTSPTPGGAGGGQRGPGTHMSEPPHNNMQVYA

[6] = target: Pro-neuregulin-1, membrane-bound isoform (Homo sapiens) (UniProt Q02297); experiment: small molecules binding neuregulin-1 protein – biochemical, small-molecule microarray, fluorescence 635/667, psychiatric disease protein project, primary screen (AID 1075); conditions: NRG1 binding, 635 nm fluorescence, higher = more signal;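 also: score combines 667 nm spot fluorescence with signal to noise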
Sequence of Pro-neuregulin-1, membrane-bound isoform (Homo sapiens) (Q02297 whole entry, looked up, the tested form may be a part, canonical isoform): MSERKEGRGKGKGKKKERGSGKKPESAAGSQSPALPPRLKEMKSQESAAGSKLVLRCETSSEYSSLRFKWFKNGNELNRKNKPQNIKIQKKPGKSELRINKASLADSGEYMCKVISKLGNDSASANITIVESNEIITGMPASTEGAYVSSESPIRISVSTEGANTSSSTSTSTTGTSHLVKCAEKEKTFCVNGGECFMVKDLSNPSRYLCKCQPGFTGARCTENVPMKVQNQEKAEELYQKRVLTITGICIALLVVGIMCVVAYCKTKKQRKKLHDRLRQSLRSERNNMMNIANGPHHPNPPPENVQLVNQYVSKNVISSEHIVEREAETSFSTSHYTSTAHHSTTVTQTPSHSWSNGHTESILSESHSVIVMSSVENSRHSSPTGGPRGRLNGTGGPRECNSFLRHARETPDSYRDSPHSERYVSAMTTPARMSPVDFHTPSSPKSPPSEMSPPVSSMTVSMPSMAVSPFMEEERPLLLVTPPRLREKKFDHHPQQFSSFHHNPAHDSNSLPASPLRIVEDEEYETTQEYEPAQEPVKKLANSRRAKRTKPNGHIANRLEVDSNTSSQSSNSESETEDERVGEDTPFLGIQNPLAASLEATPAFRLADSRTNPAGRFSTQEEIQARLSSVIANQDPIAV

[7] = test system: Neuregulin-1 EGF-like domain; experiment: small molecules binding NRG1 EGF domain – biochemical, small-molecule microarray, 635 nm fluorescence, primary screen (AID 1081); conditions: higher = more signal;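 also: binding of the protein to compounds printed on small-molecule microarray slides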
[8] = FRG1 expression reporter modulators in myotubes – cell-based, C2C12 myotubes, firefly/Renilla luciferase, luminescence, FRG1 inhibition for FSHD, primary screen (AID 1084); conditions: FRG1 promoter luciferase, higher = more signal, called active from +8 up or from −8 down
[9] = small molecules captured by biotinylated probe aFST – biochemical, small-molecule microarray, fluorescence 635/667, stem cell growth factor project, primary screen (AID 1086); conditions: higher = more signal;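 also: score merges 667 nm fluorescence with signal-to-noise of each printed compound spot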
[10] = binders of probe aHhip on microarray, primary screen, stem cell growth factor project, biochemical, small-molecule microarray, fluorescence 635/667 (AID 1087); conditions: higher = more signal;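 also: score merges spot fluorescence at 667nm with spot signal to noise ratio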

Compound | composite z-score [1] | composite z-score [2] | composite z-score [3] | composite z-score [4] | composite z-score [5] | composite z-score [6] | composite z-score [7] | z-score [8] | composite z-score [9] | composite z-score [10]
CO[C@H]1O[C@H](CO)[C@@H](OC(=O)Nc2ccccc2-c2ccccc2)[C@H](OC(=O)Nc2ccc3c(c2)OCO3)[C@@H]1OC(=O)Nc1ccc2c(c1)OCO2 | 0.0632 | 0.291 | 0.0826 | 0.733 | 1.44 | 1.62 | 1.4 | 5.64 (inactive) | 1.2 | 0.141
COCCOC(=O)N1C(=O)[C@@]2(c3cc(C#CC4(O)CCCCCC4)ccc31)[C@H](C(=O)N1CCCCCCC1)[C@H]1C(=O)O[C@H](c3ccccc3)[C@H](c3ccccc3)N1[C@@H]2c1ccc(OCCO)cc1 | 3.43 | 1.62 | 0.79 | 1.2 | 1.26 | 2.18 | 1.24 | -3.21 (inactive) | 3.29 | 1.77
CN(C)CCCNC(=O)[C@@H]1c2ccccc2C(=O)N(Cc2ccc(OC(F)(F)F)cc2)[C@H]1c1ccc(CO)cc1 | -0.212 | -0.103 | -0.113 | -0.133 | -0.0854 | 1.22 | 1.15 | -1.22 (inactive) | 0.18 | 0.287
CC(C)(C)N1CC=CC23O[C@@H]4C=CCOC(=O)[C@@H]4[C@H]2C(=O)N(CCCO)[C@@H]3C1=O (stereo not given in full) | 0.698 | -0.182 | -0.199 | -0.838 | -1.54 | -0.475 | 1.08 | 0.619 (inactive) | -1 | -0.0994
CC=CC(O)C1C=CC2C(=O)N(C)C(=O)C2N1N1CCCCC1 (stereo not given) | -0.0771 | 0.326 | -0.0231 | 0.862 | 1.45 | 1.85 | 1.26 | 1.89 (inactive) | 0.697 | -0.305
[N-]=[N+]=Nc1ccccc1C[C@@]1(C(=O)O)N=C(c2ccc(OCCCO)cc2)O[C@@H]1c1ccccc1 | 0.0693 | -0.518 | 0.0248 | 0.303 | 1.35 | 1.75 | 1.24 | 0.835 (inactive) | 0.827 | -0.0765
CC(C)(C)OC(=O)CC[C@@]1(C(=O)O)N=C(c2ccc(OCCCO)cc2)O[C@@H]1c1ccccc1 | 0.308 | -0.648 | -0.0459 | 0.13 | 0.347 | 1.96 | 1.53 | 0.853 (inactive) | 0.398 | 0.24
O=C1O[C@H](c2ccccc2)[C@H](c2ccccc2)N2[C@H]1[C@@H](C(=O)O)[C@]1(C(=O)Nc3ccccc31)[C@H]2c1ccc(O)cc1 | 1.17 | -0.122 | -0.113 | 0.338 | -0.844 | 1.85 | 0.771 | 1.28 (inactive) | -0.388 | -0.24
Cc1ccc(F)cc1S(=O)(=O)N[C@@H]1CCN(Cc2ccc(Oc3ccccc3)cc2)C1 | -0.191 | 0.45 | -0.144 | -0.3 | -0.155 | 0.0412 | -0.014 | -1.9 (inactive) | 0.0111 | -0.34
C=CC[C@]1(C(=O)N(C)C)N=C(c2ccc(OCCCO)cc2)O[C@H]1c1ccccc1N=[N+]=[N-] | 0.396 | -0.113 | 0.161 | 0.567 | 1.48 | 1.3 | 1.2 | 1.52 (inactive) | 1.87 | -0.199
C[N+](C)(C)CCCC[C@@H]1NC(=O)[C@@H]2C[C@H](C(=O)O)[C@H](c3ccc(O)cc3)N2C1=O | 1.26 | -0.752 | -0.119 | -0.695 | -1.77 | -0.0673 | -0.118 | 0.0902 (inactive) | -0.639 | -0.137
CCCN1C(=O)[C@]2(Cc3ccccc3)N=C(c3ccc(OCCCO)cc3)O[C@@H]2c2ccccc21 | 0.224 | 1.12 | -0.0226 | 0.347 | 0.415 | 0.305 | 1.3 | -0.355 (inactive) | 0.195 | -0.198
C=CCOC(=O)[C@@H]1[C@H]2C(=O)O[C@H](c3ccccc3)[C@H](c3ccccc3)N2[C@H](c2ccc(OCCOC(=O)[C@H]3C[C@H]4C(=O)N[C@@H](CCCCN(C)C)C(=O)N4[C@H]3c3cccc(OCCO)c3)cc2)[C@@]12C(=O)Nc1ccc(I)cc12 | 0.0594 | 1.24 | -0.0308 | 0.526 | 0.59 | 1.55 | 1.32 | 0.842 (inactive) | 0.312 | 0.064
C=CCOC(=O)[C@H]1[C@@H]2C(=O)O[C@@H](c3ccccc3)[C@@H](c3ccccc3)N2[C@@H](c2ccc(OCCOC(=O)[C@H]3C[C@H]4C(=O)N[C@@H](Cc5ccccc5)C(=O)N4[C@H]3c3ccc(O)cc3)cc2)[C@]12C(=O)Nc1ccc(I)cc12 | 0.558 | 0.412 | -0.0093 | 0.979 | 0.779 | 0.932 | 1.21 | 0.808 (inactive) | 2.17 | -0.582
CC1CC/C=C\[C@H]2OC34C=CCN(CCN5CCOCC5)C(=O)[C@H]3N(CCO)C(=O)[C@@H]4C2C(=O)O1 (stereo not given in full) | 0.507 | -0.342 | 0.013 | -0.105 | -0.807 | -0.917 | -0.376 | -0.322 (inactive) | -0.421 | -0.4
COCCOC(=O)N1C(=O)[C@@]2(c3ccccc31)[C@H](c1ccc(OCCO)cc1)N1[C@H](c3ccccc3)[C@H](c3ccccc3)OC(=O)[C@H]1[C@@H]2C(=O)Nc1nc2ccccc2s1 | -0.436 | -0.504 | -0.0848 | 0.26 | 0.829 | 1.07 | 1.25 | -0.567 (inactive) | 0.439 | 0.154
C=CCOC(=O)[C@@H]1[C@H]2C(=O)O[C@H](c3ccccc3)[C@H](c3ccccc3)N2[C@H](c2ccc(OCCOC(=O)[C@H]3C[C@H]4C(=O)N[C@@H](CCCC[N+](C)(C)C)C(=O)N4[C@H]3c3ccc(O)cc3)cc2)[C@@]12C(=O)Nc1ccc(I)cc12 | -0.42 | 1.1 | -0.0569 | 0.528 | 1.18 | 1.31 | 1.37 | 0.369 (inactive) | 0.208 | -0.138

Compound | composite z-score [1] | composite z-score [2] | composite z-score [3] | composite z-score [4] | composite z-score [5] | composite z-score [6] | composite z-score [7] | z-score [8] | composite z-score [9] | composite z-score [10]
CC(C)C(CO)N1C(=O)[C@]2(C)C3C(=O)OCCC/C=C\[C@H]3OC23C=CCN(c2ccc(Cl)cc2)C(=O)[C@@H]13 (stereo not given in full) | 0.0972 | -0.481 | -0.101 | -0.17 | -0.689 | 0.344 | 1.11 | 0.0186 (inactive) | 0.0043 | -0.0994
CC(C)CNC(=O)[C@@]1(c2ccc([N+](=O)[O-])cc2)CC(=O)N(C2CCCCC2)[C@@H]1c1ccc(CO)cc1I | 0.0706 | 0.148 | -0.0728 | -0.186 | 0.421 | 1.14 | 0.734 | -0.35 (inactive) | -0.126 | -0.335
COC(=O)[C@@]1(Cc2ccccc2)[C@H]2c3cc(C(=O)N4CCCC4)n(Cc4cc(F)cc5c4OCOC5)c3C[C@H]2CN1C(=O)c1ccccc1 | 0.752 | -0.234 | 0.356 | 0.762 | 1.73 | 1.1 | 1.22 | -0.223 (inactive) | 0.929 | -0.0905
CCOc1cc(C(O)C2C=CC3C(=O)N(C)C(=O)C3N2N2CCCCC2)ccc1O (stereo not given) | -0.152 | 0.38 | 0.0421 | 0.348 | 0.885 | 1.45 | 0.496 | 0.133 (inactive) | 0.707 | 0.0139
CCOC(=CC(=O)OC)CC(O)c1cccc(Cl)c1 (stereo not given) | 0.201 | 0.071 | -0.0504 | -0.157 | -0.124 | 1.43 | 1.37 | -3.65 (inactive) | -0.595 | -0.303
CC(C)c1ccc(NN2C(C(O)c3ccco3)C=CC3C(=O)N(c4ccccc4)C(=O)C32)cc1 (stereo not given) | 0.447 | 0.334 | 0.106 | 0.677 | 1.71 | 1.46 | 1.2 | -1.22 (inactive) | 1.34 | -0.0606
O=C1OCC=C[C@H]2OC34C=CCN(Cn5nnc6ccccc65)C(=O)[C@H]3N(CCCCCCO)C(=O)[C@@H]4[C@@H]12 (stereo not given in full) | 0.492 | -0.334 | -0.163 | -0.54 | -0.522 | 1.91 | 1.52 | 0.215 (inactive) | -0.116 | -0.201
COc1cc(CO)cc(I)c1O[C@H]1C=C(C(=O)NCCO)C[C@@H](NCc2ccccc2F)[C@@H]1O | -0.267 | 0.644 | 0.0232 | 1.17 | 0.161 | 0.321 | 0.989 | -1.05 (inactive) | 0.0915 | -0.0645
C=C(CCCC)C(=O)CC[C@@H](OC(=O)c1ccccc1-c1ccccc1C(=O)O)c1cccc(OCCO)c1 | -0.208 | 0.996 | -0.129 | 0.166 | -0.404 | 0.143 | 0.742 | 0.238 (inactive) | -0.499 | -0.249
CCN(CC)c1ccc(N2CC=CC34O[C@@H]5/C=C\CCC(C)OC(=O)C5[C@H]3C(=O)N(CCO)[C@@H]4C2=O)cc1 (stereo not given in full) | 0.478 | -0.476 | -0.103 | -0.57 | -0.331 | 1.57 | 1.15 | 1.16 (inactive) | -1.17 | -0.134
CCCCC(=C=CC[C@@H](O)c1ccc(OCCO)cc1)C[C@@H](O)COCc1ccccc1 | -0.111 | 1.09 | -0.0783 | 0.114 | -1.11 | -0.376 | -0.0622 | -2.2 (inactive) | 0.101 | 0.0743
CC(C)N1CC=CC23O[C@@H]4C=CCCOC(=O)C4[C@H]2C(=O)N(CCO)[C@@H]3C1=O (stereo not given in full) | 0.108 | 2.11 | -0.177 | -0.351 | -0.537 | -0.637 | 0.606 | -0.286 (inactive) | -0.398 | -0.0939
CCCCC(CC)C(O)C1C=CC2C(=O)N(c3ccccc3)C(=O)C2N1Nc1ccc([N+](=O)[O-])cc1 (stereo not given) | -0.294 | 0.153 | 0.141 | 0.848 | 1.73 | 1.88 | 1.26 | -1.62 (inactive) | 1.1 | -0.234
CCOC(=O)[C@@H]1[C@@H]2C(=O)N(CC)C(=O)[C@@H]2C[C@@H]1Sc1ccccc1 | -0.528 | 1.04 | 0.0308 | 0.712 | 1.39 | 0.354 | 1.33 | -1.02 (inactive) | 0.731 | -0.226
COc1ccc([Si](C)(C)[C@@H]2[C@@H](CCO)O[C@]3(C(=O)N(Cc4cccc(N5C(=O)c6ccccc6Oc6ccccc65)c4)c4ccccc43)[C@H]2C)cc1 | 0.393 | 0.123 | -0.134 | -0.173 | -0.571 | 0.536 | 0.602 | 0.133 (inactive) | 0.0472 | -0.134
O=C1O[C@@H](c2ccccc2)[C@@H](c2ccccc2)N2[C@@H](c3ccccc3OCCO)[C@]3(C(=O)Nc4ccc(C#CCCO)cc43)[C@@H](C(=O)N3CCN(c4ncccn4)CC3)[C@H]12 | -0.132 | -0.167 | -0.0004 | 0.608 | 1.34 | 1.56 | 1.13 | -2.32 (inactive) | 0.29 | -0.069
